Hits are enriched below; roughly 11% of the tested compounds scored in any of these assays.
SW480 rereplic = induces DNA re-replication in SW480 colon adenocarcinoma cells; SW480 DNA re-replication, Hoechst DNA content imaging, 48 h; Potency, µM (doses to about 46.1 µM), for inactives: at the highest dose re-replication activation, most hits filed as activators; 1.8% of 340,000 active; AID 624297; also: potency is read from the fitted curve at half-maximal effect; % of control where 0% means no effect; nearly all actives have a fitted effect of over 55% in size
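Cells (250 per well) received 23 nL compound or DMSO by pin tool and were kept 48 hr at 37 C, 5% CO2. Nuclei were then stained with Hoechst for 40 min and scanned for DNA content.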
MCF10A rerep = inducers of DNA re-replication in MCF 10A breast cells; MCF 10A DNA re-replication, Hoechst nuclear intensity, 48 h; Potency, µM (titrated, usually from 46.1 µM), for inactives: at the top dose activity, positive = re-replication, hits mostly activators; 2.9% of 350,000 active; AID 624296; also: potency is read from the fitted curve at half-maximal effect; % of control where 0% means no effect; nearly all actives have a fitted effect of over 50% in size
RORgamma inh = blocks mouse ROR gamma transcriptional activity | 5.4% of 310,000 active | AID 2551 | Drosophila S2 Gal4-RORgamma UAS-luciferase reporter, 20 h | P51450 | Potency, µM (top dose mostly 53.6 µM), for inactives: at the highest dose activity change, negative = inhibition, most hits filed as inhibitors; also: potency is read from the fitted curve at half-maximal effect; % is scaled to controls: 0 for no effect and ±100 for the full control effect; nearly all actives have a fitted effect of over 60% in size
Target sequence (P51450 whole entry, looked up, the tested form may be a part): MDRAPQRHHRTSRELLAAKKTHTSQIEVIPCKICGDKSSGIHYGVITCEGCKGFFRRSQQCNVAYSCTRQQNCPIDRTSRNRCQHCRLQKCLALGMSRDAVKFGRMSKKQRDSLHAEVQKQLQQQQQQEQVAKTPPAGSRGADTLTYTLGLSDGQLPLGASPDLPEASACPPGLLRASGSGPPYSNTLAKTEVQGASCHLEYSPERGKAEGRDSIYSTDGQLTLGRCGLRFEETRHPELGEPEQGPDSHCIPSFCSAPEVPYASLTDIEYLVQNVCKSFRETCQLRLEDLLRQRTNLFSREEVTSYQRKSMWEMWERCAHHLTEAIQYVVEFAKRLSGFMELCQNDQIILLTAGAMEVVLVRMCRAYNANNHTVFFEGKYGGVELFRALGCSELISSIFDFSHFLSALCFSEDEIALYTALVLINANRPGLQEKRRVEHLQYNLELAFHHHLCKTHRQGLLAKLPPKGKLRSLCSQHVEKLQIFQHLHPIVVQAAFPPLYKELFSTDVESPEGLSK
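Read-out: Photinus luciferase luminescence; inhibitors lower reporter signal. Insect Schneider cells with Gal4-ROR gamma fusion under metallothionein promoter, UAS reporter; 700 uM final copper sulfate induction, 20 hr, ambient temperature.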
Gal4-VP16 FLuc = Gal4-VP16 reporter inhibition counter-screen; AID 2546; Potency, µM (top dose mostly 53.6 µM), inactives show at the top dose activity, negative = inhibition, hits mostly inhibitors; 3.5% of 310,000 active; Drosophila S2 Gal4-VP16 UAS-luciferase, luminescence, 20 h;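 also: Gal4-VP16 expression switched on by copper sulfate through the metallothionein promoter; potency is read from the fitted curve at half-maximal effect; % is scaled to controls: 0 for no effect and ±100 for the full control effect; nearly all actives have a fitted effect of over 50% in size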
IL-1B inflam inh = inflammasome signaling inhibition, IL-1 beta readout | THP-1 LPS/ATP IL-1B secretion, AlphaLISA, 16 h; active compounds read low | activity change, % at 57.5 µM | 4.7% of 360,000 active; in the data active = activity change below about -50%; inconclusive = mostly about -30% to -49%; also: % is scaled to controls: 0 for no effect and ±100 for the full control effect
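Secreted IL-1B measured by AlphaLISA bead assay after 16 h compound exposure of THP-1 cells; compounds (final up to 57.5 uM) added 1 h before LPS (250 ng/mL) and ATP (1.25 mM) stimulation; lower signal means less secretion.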
Numbers without * were called inactive; ? = inconclusive; . = no result shown; ! = repeats disagree; [ ] = remark or other dose. Unless noted, calls follow the shape of the dose curve; as a rule, active = well fitted curve in the direction sought with a large enough effect; inconclusive = small, poorly fitted or top-dose-only effect, or another doubt; inactive = no such curve, though single readings can be large; an effect the other way counts as inactive or inconclusive.

SMILES	SW480 rereplic	MCF10A rerep	RORgamma inh	Gal4-VP16 FLuc	IL-1B inflam inh
COc1cc(C2Oc3ccccc3C=C2[N+](=O)[O-])cc(OC)c1OC (configuration not stated)	?	?	?	13µM*	-104*
COc1cc(NC(=O)c2ccc(C)cc2C)ccc1NC(=O)c1cccs1	-7%	0%	21%	-10%	-63*
COc1ccc(/C=N\NC(=S)SCN2C(=O)C3CCC(C)(C2=O)C3(C)C)cc1 (configuration not stated)	4%	?	.	.	6
O=C(/C=C/c1ccc(O)c(O)c1)c1ccc(O[C@@H]2O[C@H](CO)[C@@H](O)[C@H](O)[C@H]2O)c(O)c1O	.	.	1%	-15%	.
CCN(CC)CCN(C(=O)c1ccc(S(=O)(=O)N(C)C2CCCCC2)cc1)c1nc2ccc(OC)cc2s1	?	0%	-16%	-7%	-77*
O=C1/C(=C\c2ccc(O)cc2)SC(=S)N1Cc1ccccc1	?	12%	?	-12%	-96*
Cc1ccc2nc(N3C(=O)C(O)=C(C(=O)c4ccco4)C3c3ccc(C)o3)sc2c1 (configuration not stated)	?	21µM*	-2%	8%	5
COc1ccc(-c2cnnc(N/N=C/c3ccc(O)c(OC)c3)n2)cc1	16µM*	15µM*	-11%	-12%	-27
CC(=O)N1CCc2c(sc(NC(=O)c3ccc([N+](=O)[O-])o3)c2C(N)=O)C1	.	.	.	.	-80*
O=S(=O)(Nc1ccc(Br)cc1)c1cccc(NS(=O)(=O)c2cccs2)c1	-6%	7.3µM*	.	.	25
O=C(NNS(=O)(=O)c1ccc(F)cc1)c1ccccc1O	?	2%	?	-19%	13
CN(CCOc1ccc(C[C@H](Nc2ccccc2C(=O)c2ccccc2)C(=O)O)cc1)c1ccccn1	.	.	38%	1%	.
Cc1nc(SCC(=O)N2CCCC2=O)nc(C)c1C	-5%	-5%	.	.	25
O=C(NCCCO)/C(=C/c1ccc(-c2cccc([N+](=O)[O-])c2)o1)NC(=O)c1ccccc1	-8%	1%	6%	-5%	-17
O=C(COc1cccc2ccccc12)Nc1cc(Cl)ccc1C(=O)O	1%	6.5µM*	-36%	?	-53*
O=C(CN1CCCC1)N/N=C/c1ccc(-c2cccc(Cl)c2)o1	-3%[9.22 µM]	4%	?	-17%	-11
CCSc1nsc(NC(=O)Nc2ccccc2F)n1	-3%	?	?	-9%	-93*
N#Cc1cccc(CS(=O)(=O)c2ccccc2)c1	.	.	10%	-14%	.
COc1cccc(/C=N/NC(=S)NC2CC3CC2C2C=CCC32)c1O (configuration not stated)	14%	?	8.9µM*	?	.
COc1ccc(C(=O)CC(=O)C(=O)Nc2ccc(C)c(C)c2)cc1	-7%	3%	13µM*	?	3
C#CC[N+]1(CC#Cc2ccccc2)CCOCC1	-2%[9.22 µM]	-9%	3%	6%	-3
Cc1ccccc1C(=O)NC(=S)NCCC1=CCCCC1	-4%	?	4µM*	16µM*	63
CCN(CC)c1ccc(NC(=O)c2cccc(F)c2)c(C)c1	18µM*	?	16%	12%	-6
CN(C)CCn1c2c(c(SCC(=O)Nc3cccc4ccccc34)nc1=O)CCCC2	0.58µM*	17%	.	.	-8
Clc1ccccc1-c1ncnc2ccc(Br)cc12	?	-3%	?	-6%	29
SMILES	SW480 rereplic	MCF10A rerep	RORgamma inh	Gal4-VP16 FLuc	IL-1B inflam inh
COc1ccc(CNc2ccnc(-c3cccc(NS(C)(=O)=O)c3)n2)c(OC)c1	.	.	25%	-5%	.
O=C(c1cccc(F)c1)N1CCC2(CCCN(C(c3ccccc3)c3ccccc3)C2)CC1	.	.	50%	-7%	.
Cc1ccc(CCNC(=O)C2CCN(S(=O)(=O)c3ccc4c(c3)NC(=O)CO4)CC2)cc1	-6%	15%	23%	9%	19
Cn1c(SCC(=O)c2ccccc2F)nnc1C1CC1	-3%	-2%	?	11µM*	-7
COc1cccc(N(C(=O)c2nc3nccc(C)n3n2)c2nc3ccccc3s2)c1	15%	18%	?	-13%	-92*
COc1cc(OC)c(OC)cc1/C=N/Nc1nc2ccccc2[nH]1	-7%	?	-30%	-2%	0
Cn1c(SCC(=O)c2ccccc2)nnc1-c1ccc(O)cc1	1%	0%	0%	11µM*	15
O=C(Nc1nnc(-c2cccs2)o1)c1cccc(C(F)(F)F)c1	?	-11%	0.11µM*	0.11µM*	73
Cc1noc(NS(=O)(=O)c2ccc(NC(=O)CSc3nc4c(cc3C#N)CCCC4)cc2)c1C	2%	23µM*	6%	8%	-3
OC[C@H]1O[C@@H]2O[C@H]3[C@H](O)[C@@H](O)[C@@H](O[C@H]4[C@H](O)[C@@H](O)[C@@H](O[C@H]5[C@H](O)[C@@H](O)[C@@H](O[C@H]6[C@H](O)[C@@H](O)[C@@H](O[C@H]7[C@H](O)[C@@H](O)[C@@H](O[C@H]8[C@H](O)[C@@H](O)[C@@H](O[C@H]1[C@H](O)[C@H]2O)O[C@@H]8CO)O[C@@H]7CO)O[C@@H]6CO)O[C@@H]5CO)O[C@@H]4CO)O[C@@H]3CO	-2%	-6%	-24%	-21%	.
Cc1n[nH]c(=O)n(N=Cc2cccs2)c1=O	.	.	.	.	-7
Cc1ccc(OCc2nnc(SCC(=O)c3cccc([N+](=O)[O-])c3)n2C)cc1	25%	?	2µM*	?	-7
CCOc1cc(C)nc(NCCc2ccc(OC)c(OC)c2)n1	-16%	12%	18%	0%	-57*
CCN(CC)CCNc1ccc(CO)c2oc3ccccc3c(=O)c12	.	.	.	.	-55*
O=C(c1ccc2c(c1)OCO2)C1CCCN(C2CCN(CCc3ccccc3)CC2)C1 (configuration not stated)	?	?	5%	-3%	-76*
c1cc(-c2ccncc2)ccn1	0.52µM*	-6%	0%	2%	29
COc1ccccc1NC(=S)NC(=O)/C=C/c1cccs1	1%	25%	4.5µM*	11µM*	-24
CC1CCc2nc3ccccc3c(C(=O)OCC(=O)N(C)C3CCS(=O)(=O)C3)c2C1 (configuration not stated)	-2%	7%	1%	-8%	-17
COc1ccccc1/C=N/NC(=O)c1ccc2c(c1)OCO2	2%	4%	?	-15%	2
COc1ccc2c(c1)OC[C@H]1[C@H]2N2C(=O)c3cc(F)ccc3NC(=O)[C@@]2(C)[C@H]1c1ccccc1	?	?	.	.	-62*
Cc1c(C(=O)OCc2ccccc2)[nH]c2c1C(=O)CC(c1ccco1)C2 (configuration not stated)	?	?	-18%	?	0
O=C(CCCl)Nc1nc2c(s1)CCc1ccccc1-2	?	18µM*	-36%	-11%	-98*
CCc1nnc(N/N=C\c2ccc(OC(C)=O)c(OC)c2)n1N	?	23µM*	?	?	-8
